# From PMC8384837, “Expanding the binding specificity for RNA recognition by a PUF domain”
# Substitutions are numbered along the chain they refer to.
# How the values were obtained:
# Experiment in all cases: yeast three-hybrid, YBZ-1, SC-Leu-His + 0.5 mM 3-AT, 4 days
# Details in all cases: tags: N-Gal4 AD-HA kept; label: inside an RPR1-promoter hybrid RNA with tandem MS2 sites; ssRNA
# PUM1 PUF domain R6-RWG = target: T1, PUM1 PUF domain R6-RWG (Homo sapiens, UniProt Q14671 828-1176, N1043R;Y1044W;Q1047G)
# T1 sequence: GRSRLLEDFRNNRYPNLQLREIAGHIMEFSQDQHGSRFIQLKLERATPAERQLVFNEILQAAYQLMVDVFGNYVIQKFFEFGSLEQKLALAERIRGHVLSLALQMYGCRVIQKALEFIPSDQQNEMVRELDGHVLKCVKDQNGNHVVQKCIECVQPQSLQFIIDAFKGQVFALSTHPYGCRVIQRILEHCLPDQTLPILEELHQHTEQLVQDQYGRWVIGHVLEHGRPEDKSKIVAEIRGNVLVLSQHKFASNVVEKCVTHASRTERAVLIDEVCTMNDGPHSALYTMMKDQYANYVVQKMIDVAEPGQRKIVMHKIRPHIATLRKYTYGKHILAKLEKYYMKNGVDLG
# Procedure, shortened: (§1)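 Pumilio-1 PUF domain libraries, randomized at the three base-contacting residues of each repeat, were co-expressed with matching RNA elements from a centromeric plasmid in strain YBZ-1, which carries a LexA–MS2 coat fusion and a HIS3 reporter. Transformants grew for four days on SC-Leu (input) or on SC-Leu-His + 0.5 mM 3-AT (selection), and the repeat regions were PCR-amplified and Illumina-sequenced. The interaction score is the log change in variant frequency from input to selection. That logarithm is base 2, with a pseudocount of 1 where a variant was absent.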
# PUM1 PUF domain R6-VFV = target: T2, PUM1 PUF domain R6-VFV (Homo sapiens, UniProt Q14671 828-1176, N1043V;Y1044F;Q1047V)
# T2 sequence: T1 sequence with R216V, W217F, G220V
# Procedure, shortened: as §1
# PUM1 PUF domain R3-RRG = PUM1 PUF domain R3-RRG (Homo sapiens, UniProt Q14671 828-1176, C935R;Q939G)
# Procedure, shortened: as §1
# PUM1 PUF domain R3-FIA = PUM1 PUF domain R3-FIA (Homo sapiens, UniProt Q14671 828-1176, C935F;R936I;Q939A)
# Procedure, shortened: as §1
# PUM1 PUF domain R3-GWS = PUM1 PUF domain R3-GWS (Homo sapiens, UniProt Q14671 828-1176, C935G;R936W;Q939S)
# Procedure, shortened: as §1
# PUM1 PUF domain R4-VGL = PUM1 PUF domain R4-VGL (Homo sapiens, UniProt Q14671 828-1176, N971V;H972G;Q975L)
# Procedure, shortened: as §1
# PUM1 PUF domain R3-GCW = PUM1 PUF domain R3-GCW (Homo sapiens, UniProt Q14671 828-1176, C935G;R936C;Q939W)
# Procedure, shortened: as §1
# PUM1 PUF domain R4-GRI = PUM1 PUF domain R4-GRI (Homo sapiens, UniProt Q14671 828-1176, N971G;H972R;Q975I)
# Procedure, shortened: as §1
# PUM1 PUF domain R4-APA = PUM1 PUF domain R4-APA (Homo sapiens, UniProt Q14671 828-1176, N971A;H972P;Q975A)
# Procedure, shortened: as §1
# PUM1 PUF domain R3-DYV = PUM1 PUF domain R3-DYV (Homo sapiens, UniProt Q14671 828-1176, C935D;R936Y;Q939V)
# Procedure, shortened: as §1
# PUM1 PUF domain R6-WYR = target: T3, PUM1 PUF domain R6-WYR (Homo sapiens, UniProt Q14671 828-1176, N1043W;Q1047R)
# T3 sequence: T1 sequence with R216W, W217Y, G220R
# Procedure, shortened: as §1
# PUM1 PUF domain R1-TTR = PUM1 PUF domain R1-TTR (Homo sapiens, UniProt Q14671 828-1176, S863T;R864T;Q867R)
# Procedure, shortened: as §1
# PUM1 PUF domain R5-IHR = PUM1 PUF domain R5-IHR (Homo sapiens, UniProt Q14671 828-1176, C1007I;R1008H;Q1011R)
# Procedure, shortened: as §1
# PUM1 PUF domain R5-KHV = PUM1 PUF domain R5-KHV (Homo sapiens, UniProt Q14671 828-1176, C1007K;R1008H;Q1011V)
# Procedure, shortened: as §1
# PUM1 PUF domain R5-KSC = PUM1 PUF domain R5-KSC (Homo sapiens, UniProt Q14671 828-1176, C1007K;R1008S;Q1011C)
# Procedure, shortened: as §1
# PUM1 PUF domain R5-RCS = PUM1 PUF domain R5-RCS (Homo sapiens, UniProt Q14671 828-1176, C1007R;R1008C;Q1011S)
# Procedure, shortened: as §1
# PUM1 PUF domain R5-DHI = PUM1 PUF domain R5-DHI (Homo sapiens, UniProt Q14671 828-1176, C1007D;R1008H;Q1011I)
# Procedure, shortened: as §1
# PUM1 PUF domain R7-ERA = PUM1 PUF domain R7-ERA (Homo sapiens, UniProt Q14671 828-1176, S1079E;N1080R;E1083A)
# Procedure, shortened: as §1
# PUM1 PUF domain R8-AHR = PUM1 PUF domain R8-AHR (Homo sapiens, UniProt Q14671 828-1176, N1122A;Y1123H;Q1126R)
# Procedure, shortened: as §1
# PUM1 PUF domain R5-KLT = PUM1 PUF domain R5-KLT (Homo sapiens, UniProt Q14671 828-1176, C1007K;R1008L;Q1011T)
# Procedure, shortened: as §1
sequence,measurement,setting,value
GGCUAGAACUAGUGGAUCCCCCGGCGCCCGGCGGCUCGAGCCCGGGUAAGUGAAAAUAGUCUGCAUGCCGCCGGGCGCCAUGCCUGCAGGUCGACUCUAGAAAACAUG,binding signal,PUM1 PUF domain R6-RWG,3.42 log2 enrichment (interaction score)
same,binding signal,PUM1 PUF domain R6-VFV,5.24 log2 enrichment (interaction score)
GGCUAGAACUAGUGGAUCCCCCGGCGCCCGGCGGCUCGAGCCCGGGUAAGUGUAAGUAGUCUGCAUGCCGCCGGGCGCCAUGCCUGCAGGUCGACUCUAGAAAACAUG,binding signal,PUM1 PUF domain R3-RRG,0.28 log2 enrichment (interaction score)
same,binding signal,PUM1 PUF domain R3-FIA,3.2 log2 enrichment (interaction score)
same,binding signal,PUM1 PUF domain R3-GWS,1.75 log2 enrichment (interaction score)
GGCUAGAACUAGUGGAUCCCCCGGCGCCCGGCGGCUCGAGCCCGGGUAAGUGUAAAUAGUCUGCAUGCCGCCGGGCGCCAUGCCUGCAGGUCGACUCUAGAAAACAUG,binding signal,PUM1 PUF domain R4-VGL,3.22 log2 enrichment (interaction score)
same,binding signal,PUM1 PUF domain R3-GCW,1.82 log2 enrichment (interaction score)
same,binding signal,PUM1 PUF domain R4-GRI,3.58 log2 enrichment (interaction score)
same,binding signal,PUM1 PUF domain R4-APA,4.16 log2 enrichment (interaction score)
same,binding signal,PUM1 PUF domain R6-RWG,5.05 log2 enrichment (interaction score)
same,binding signal,PUM1 PUF domain R6-VFV,1.55 log2 enrichment (interaction score)
same,binding signal,PUM1 PUF domain R3-DYV,5.65 log2 enrichment (interaction score)
same,binding signal,PUM1 PUF domain R6-WYR,5.27 log2 enrichment (interaction score)
same,binding signal,PUM1 PUF domain R3-GWS,5.13 log2 enrichment (interaction score)
GGCUAGAACUAGUGGAUCCCCCGGCGCCCGGCGGCUCGAGCCCGGGUAAGUGUAAUUAGUCUGCAUGCCGCCGGGCGCCAUGCCUGCAGGUCGACUCUAGAAAACAUG,binding signal,PUM1 PUF domain R3-GCW,3.22 log2 enrichment (interaction score)
same,binding signal,PUM1 PUF domain R3-RRG,3.82 log2 enrichment (interaction score)
same,binding signal,PUM1 PUF domain R3-DYV,3.08 log2 enrichment (interaction score)
same,binding signal,PUM1 PUF domain R3-GWS,1.22 log2 enrichment (interaction score)
GGCUAGAACUAGUGGAUCCCCCGGCGCCCGGCGGCUCGAGCCCGGGUAAGUGUACAUAGUCUGCAUGCCGCCGGGCGCCAUGCCUGCAGGUCGACUCUAGAAAACAUG,binding signal,PUM1 PUF domain R4-APA,1.33 log2 enrichment (interaction score)
GGCUAGAACUAGUGGAUCCCCCGGCGCCCGGCGGCUCGAGCCCGGGUAAGUGUAAAUGGUCUGCAUGCCGCCGGGCGCCAUGCCUGCAGGUCGACUCUAGAAAACAUG,binding signal,PUM1 PUF domain R1-TTR,2.5 log2 enrichment (interaction score)
GGCUAGAACUAGUGGAUCCCCCGGCGCCCGGCGGCUCGAGCCCGGGUAAGUGUUAAUAGUCUGCAUGCCGCCGGGCGCCAUGCCUGCAGGUCGACUCUAGAAAACAUG,binding signal,PUM1 PUF domain R5-IHR,3.52 log2 enrichment (interaction score)
same,binding signal,PUM1 PUF domain R5-KHV,2.08 log2 enrichment (interaction score)
same,binding signal,PUM1 PUF domain R5-KSC,2.38 log2 enrichment (interaction score)
same,binding signal,PUM1 PUF domain R5-RCS,2.74 log2 enrichment (interaction score)
same,binding signal,PUM1 PUF domain R5-DHI,4.16 log2 enrichment (interaction score)
GGCUAGAACUAGUGGAUCCCCCGGCGCCCGGCGGCUCGAGCCCGGGUAAGUCUAAAUAGUCUGCAUGCCGCCGGGCGCCAUGCCUGCAGGUCGACUCUAGAAAACAUG,binding signal,PUM1 PUF domain R7-ERA,2.68 log2 enrichment (interaction score)
GGCUAGAACUAGUGGAUCCCCCGGCGCCCGGCGGCUCGAGCCCGGGUAAGCGUAAAUAGUCUGCAUGCCGCCGGGCGCCAUGCCUGCAGGUCGACUCUAGAAAACAUG,binding signal,PUM1 PUF domain R8-AHR,3.45 log2 enrichment (interaction score)
GGCUAGAACUAGUGGAUCCCCCGGCGCCCGGCGGCUCGAGCCCGGGUAAGUGUAUAUAGUCUGCAUGCCGCCGGGCGCCAUGCCUGCAGGUCGACUCUAGAAAACAUG,binding signal,PUM1 PUF domain R4-APA,2.47 log2 enrichment (interaction score)
GGCUAGAACUAGUGGAUCCCCCGGCGCCCGGCGGCUCGAGCCCGGGUAAGUGUAAAUCGUCUGCAUGCCGCCGGGCGCCAUGCCUGCAGGUCGACUCUAGAAAACAUG,binding signal,PUM1 PUF domain R1-TTR,4.01 log2 enrichment (interaction score)
GGCUAGAACUAGUGGAUCCCCCGGCGCCCGGCGGCUCGAGCCCGGGUAAGUGUCAAUAGUCUGCAUGCCGCCGGGCGCCAUGCCUGCAGGUCGACUCUAGAAAACAUG,binding signal,PUM1 PUF domain R5-KSC,5.14 log2 enrichment (interaction score)
same,binding signal,PUM1 PUF domain R5-KLT,2.35 log2 enrichment (interaction score)
same,binding signal,PUM1 PUF domain R5-RCS,3.59 log2 enrichment (interaction score)
